# MLLE-PAM2 inh – inhibitors of PABP1 MLLE–PAM2 peptide binding, primary screen, biochemical, fluorescence polarization, FITC-PAM2, GST-MLLE; Polyadenylate-binding protein 1 (Homo sapiens), P11940; inhibition, % at 20 µM; 0.36% of 360,000 active; in the data active = inhibition above about 35%, passing the limit was not always enough;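 note: plate controls were DMSO wells with GST-MLLE for no effect and wells lacking GST-MLLE protein for full effect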
# PABP FP inh – PABP poly(A) RNA binding inhibitors, primary screen, biochemical, fluorescence polarization, uHTS | Polyadenylate-binding protein 1 (Homo sapiens), P11940 | calls only at 35 µM | 1% of 290,000 active | AID 2014, 2009;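 note: calls also rest on retests at 20 µM and on dose response follow-up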
# EBV gp42 block – Epstein-Barr virus gp42 inhibitors, primary screen, biochemical, uHTS, fluorescence polarization; Fluorescence polarization binding assay, mP read-out; 0.42% of 220,000 active; inhibition, % (tested at 21.74 µM); Glycoprotein 42 (Epstein-Barr virus (strain AG876)), Q1HVG2; in the data active = inhibition above about 50%
# Target sequence (Q1HVG2 whole entry, looked up): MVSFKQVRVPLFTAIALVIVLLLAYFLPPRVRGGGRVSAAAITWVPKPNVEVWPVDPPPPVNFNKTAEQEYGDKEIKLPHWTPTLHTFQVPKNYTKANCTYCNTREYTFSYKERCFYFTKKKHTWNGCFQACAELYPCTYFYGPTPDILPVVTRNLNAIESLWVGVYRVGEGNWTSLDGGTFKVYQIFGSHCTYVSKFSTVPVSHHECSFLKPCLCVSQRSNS
# eIF4H FP inh – human eIF4H binding inhibitors, primary screen, translation initiation inhibitor project, biochemical, uHTS, fluorescence polarization. eIF4H fluorescence polarization binding assay. AID 2012, 2009. Eukaryotic translation initiation factor 4H (Homo sapiens), Q15056. inhibition, % at 35 µM. 0.94% of 290,000 active;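 note: calls also rest on retests at 20 µM and on dose response follow-up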
# MEX-5 binding – MEX-5 zinc finger RNA-binding disruptors – biochemical, C. elegans, fluorescence polarization, MLPCN library, primary screen | MEX-5/FITC-TCR2 RNA binding; hits give low values | activity score (negative = inhibition of binding), % at 10 µM | Zinc finger protein mex-5 (Caenorhabditis elegans), Q9XUB2 | 0.38% of 300,000 active;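 active = inhibition past about -25% in most replicates, and total fluorescence under double the plate's negative control median, limit read from the data; inconclusive = replicates evenly split on the limit, or fluorescence at least double controls; inactive = too little inhibition in most replicates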;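 note: 0% = DMSO and -100% = 5 µM competing unlabeled TCR2 RNA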
# Starred values were filed as active, the others as inactive; i = inactive; ? = inconclusive; . = not tested or not shown; + = active, no number; ! = a repeat was not active. Most compounds without a hit are left out; they make up all but 1.8% or so of the library. Unless noted, the rule behind the calls is not given here.
SMILES,MLLE-PAM2 inh,PABP FP inh,EBV gp42 block,eIF4H FP inh,MEX-5 binding
CCN(c1ccc(OC)cc1)S(=O)(=O)N1CCCC(C(=O)NCc2ccc(OC(C)C)cc2)C1 (stereo not drawn),-2,.,.,.,.
CC1(C(=O)NS(=O)(=O)c2cccc(F)c2)CCN1C(=O)CC1CCCC1 (stereo not drawn),-2,.,.,.,.
Cn1c(=O)c2cc3c(nc2n(C)c1=O)CC(c1ccccc1)CC3=O (stereo not drawn),14,i,0,1,0
O=C(CN1C(=O)S/C(=C/c2cccn2-c2ccc(O)cc2)C1=O)N1CCCC1,0,i,.,-2,2
CCOC(=O)C1=C(C)N=c2s/c(=C/c3ccc(OCC(=O)O)cc3)c(=O)n2C1c1ccc(SC)cc1 (stereo not drawn),-129,+,.,63*,?
NC(N)=NS(=O)(=O)c1ccc(NC(=S)NC(=O)/C=C/c2ccco2)cc1,2,+,19,88,-2
O=C(N/N=C/c1ccncc1)c1cc2ccccc2cc1O,-6,i,.,-5,1
COc1ccc(Cc2c(O)nc(SCC(=O)NC34CC5CC(CC(C5)C3)C4)[nH]c2=O)cc1,41*!,i,-5,-4,1
COc1ccc(-c2cc3nc(C)cc(N4CCN(C(=O)c5cccnc5)CC4)n3n2)cc1,-7,.,.,.,.
CCCC1c2ccc(C)n2CCN1C(=O)Nc1ccc(F)cc1 (stereo not drawn),-16,?,7,?,-3
COC(=O)CCCC1=CC2=CC(=O)C(C)(OC(=O)c3cccs3)C(=O)C2=CN1CCCOC(C)C (stereo not drawn),13,+,1,61,1
COc1cccc(NC(=O)c2ccc(-c3ccc([N+](=O)[O-])cc3)o2)c1,17,+,-21,55,-3
COC(=O)CN1C(=S)N(c2ccc(OC)cc2)C(=O)/C1=C/c1ccc(N2CCOCC2)cc1,-154,i,75*,?,-7
O=C(Nc1ccccc1C(=O)O)c1cncc(Br)c1,-111,i,-56,0.6*,-2
O=C(NCc1cccc(Cl)c1)c1ccc(-n2cncn2)c2ccoc12,0,.,.,.,.
Fc1ccc(NCc2nnc(SCc3nnc(-c4ccccc4)o3)n2Cc2ccccc2)cc1,-57,i,-14,58*,0
Oc1ccc(O)c(-c2cnns2)c1,-12,i,-23,24,-63*
CCOC(=O)/C(C#N)=C\c1ccc(N2CCN(C/C=C/c3ccccc3)CC2)cc1,-108,i,131*,?,?
Cc1ccc(Cl)cc1NC(=S)Nn1cnnc1,16,i,.,-7,-6
N=c1c(S(=O)(=O)c2ccccc2)cc2c(=O)n3ccccc3nc2n1Cc1cccnc1,-12,.,.,.,-42*
Cc1ccc(CN2CCN(/N=C/c3ccc(C(=O)O)cc3)CC2)cc1,1,i,-27,85*,1
Cc1ccc(S(=O)(=O)N2[C@@H](c3ccc(Cl)cc3)C(C(=O)OC(C)(C)C)=CC[C@H]2c2ccc(Cl)c(Cl)c2)cc1,2,.,.,.,.
O=C(CCCCC(=O)NN=Cc1ccc2c(c1)CCC2)NN=Cc1ccc2c(c1)CCC2,-1,.,.,.,.
O=C(NNC(=O)C1C2CCC(C2)C1C(=O)O)c1ccc(Br)o1 (stereo not drawn),.,+,-9,-2,0
CN(C)CCCN1C(=O)c2cccc3c([N+](=O)[O-])ccc(c23)C1=O,57*,i,49,?,.
SMILES,MLLE-PAM2 inh,PABP FP inh,EBV gp42 block,eIF4H FP inh,MEX-5 binding
S=C(Nc1ccc(Br)cc1Cl)Nn1cnnc1,37*,i,-19,-4,1
O=C(COC(=O)c1ccccc1S(=O)(=O)N1CCCCC1)NCC(F)(F)F,15,+,-7,+,3
Cc1cc(C)cc(N=Cc2[nH]c3ccc(Br)c(Cl)c3c2O)c1,-10,+,-41,?,-2
CC1=C(C#N)C(=O)N(C2CCS(=O)(=O)C2)C(=O)/C1=C\c1ccco1 (stereo not drawn),.,+,124*,102*,-99*
Cc1cc(NC(=O)CSCC(=O)N(C)Cc2ccc(Cl)c(Cl)c2)no1,-3,+,.,29,4
COCC(=O)Oc1cc(-c2ccc(C)cc2C)c(OC(=O)COC)c(-c2ccc(C)cc2C)c1,0,.,.,.,.
Cc1cc(C)cc(OCC(=O)NNC(=O)CC(C)c2ccccc2)c1 (stereo not drawn),0,.,.,.,.

# High-throughput results (PubChem BioAssay)
